Results as given in PubChem BioAssay.
Unmarked numbers belong to inactive results. Calls of active or inactive are those of the source. Cut-off read from the data, not from the text of the source: active = inhibition above about 36%; inactive = the rest.

Test system: transactivating tegument protein VP16 (Human herpesvirus 1)
Experiment: compounds suppressing VP16-driven luciferase signal – cell-based, luminescence, single concentration, counter-screen for SRC2 inhibitor project (AID 652007)
Settings: cell-based VP16 transactivation luciferase reporter, at 8.9 µM, stronger effect = higher value

Row | Compound | inhibition
1 | Cc1sc(NC(=O)CCCC(=O)O)c(C(N)=O)c1-c1ccccc1 | 37.1% (active)
2 | Cc1c(CCC(=O)N[C@@H](C)C(=O)O)c(=O)oc2c(C)c3oc4c(c3cc12)CCCC4 | 25%
3 | C=CCNC(=S)NCc1ccccc1 | -11.1%
4 | C=CS(=O)(=O)N(Cc1nnn(Cc2ccccc2)c1Br)[C@H](C(=O)OC)C(C)C | 18.8%
5 | NC(=O)c1ccsc1NC(=O)COC(=O)c1ccc([N+](=O)[O-])o1 | -4.1%
6 | CC(C)c1nc(N2CCOCC2)c(C#N)c2c1CCC2 | -15.7%
7 | COc1cc(NC(=O)CSc2nnc3c(C)cc4cc(C)cc(C)c4n23)c(C(=O)O)cc1OC | -9.86%
8 | Cc1nc2ccccc2c2c1C(=O)N(c1ccc(C(=O)O)cc1)C2=O | -3.24%
9 | Cn1cc(CN2CCN(CCO)CC2)c(-c2ccc(Oc3ccccc3)cc2)n1 | -9.32%
10 | COC(=O)c1cnn(-c2ccc(Cl)cc2)c1/C=N/NC(N)=S | 22%
11 | COc1cc2[nH]c(=O)n(CCCCCC(=O)NCCCN3CCCC3=O)c(=O)c2cc1OC | 7.78%
12 | CN(Cc1ccccc1)S(=O)(=O)c1ccc(Cl)c(C(=O)NCCCN2CCOCC2)c1 | -5.53%
13 | COc1ccccc1/C=C/C(=O)c1cc(Br)ccc1OC(=O)c1ccco1 | -1.7%
14 | N#Cc1ccc(-c2ccc(OCC(=O)Nc3cccnc3)cc2)cc1 | -9.35%
15 | Cc1ccc(C(=O)OCC(=O)NC2CCCC(C)C2C)cc1S(=O)(=O)N1CCCCC1 (stereo not given) | -10.8%
